The supplement of paper PMC6555819

Key:
Assay in all cases: PBM binding z-score (relative to random genomic background probes); higher = stronger binding; sequences stand for … in GC…GCGATTGACAGCGTAGAATGAAGG
[1] = test system: RARb homodimer (NR concentration 270 nM)
In short: (§1)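 For binding z-scores, the reference was random background probes on custom Agilent 4×180K protein-binding microarrays. These arrays were incubated 1 h with ligand-free nuclear receptor dimers in PBS pH 7.4, 2% milk, 0.02% Triton X-100, 1 mM DTT, 0.2 mg/mL BSA and 0.4 mg/ml salmon testes DNA. Fluorescence was scanned after antibody detection of each partner (one per run) and regression-normalized.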

[2] = test system: RARg:RXRa (NR concentration 270 nM, RXRa partner concentration 90 nM)
In short: as §1

[3] = test system: RARg homodimer (NR concentration 270 nM)
In short: as §1

[4] = test system: RXRa DBDmut IVT, anti-RXR (DBD mutation: RXRa K156A/R161A, NR concentration 90 nM)
In short: as §1

[5] = test system: RXRa homodimer (NR concentration 180 nM)
In short: as §1

[6] = test system: THRa:RXRa (NR concentration 90 nM, RXRa partner concentration 90 nM)
In short: as §1

[7] = test system: THRa homodimer (NR concentration 90 nM)
In short: as §1

[8] = test system: VDR:RXRa (NR concentration 270 nM, RXRa partner concentration 90 nM)
In short: as §1

[9] = test system: VDR homodimer (NR concentration 270 nM)
In short: as §1

Row | Sequence | PBM binding z-score [1] | PBM binding z-score [2] | PBM binding z-score [3] | PBM binding z-score [4] | PBM binding z-score [5] | PBM binding z-score [6] | PBM binding z-score [7] | PBM binding z-score [8] | PBM binding z-score [9]
1 | TAGCCTAGGTCATTGGGCGAGTATAGTACGCATC | 2.6 | 3.77 | 4.01 | 1.2 | 2.88 | 2.72 | 0.571 | 2.14 | 1.08
2 | ACTAGCAGGCCAAGTGTGGGTCACTCAAACAAAG | 2.25 | 2.53 | 1.51 | -0.502 | 0.982 | 1.44 | -0.207 | 0.53 | -0.135
3 | ATCTCTAGGTAAAAGTTCACTGAATCCCGAGGAT | 3.15 | 3.04 | 2.99 | 0.997 | 3.02 | 2.01 | 0.473 | 2.58 | 2.79
4 | CCGACTGGGGCAGAAATGTTACCATACCATCCGG | -0.118 | 0.0842 | 0.109 | -0.424 | 0.066 | -0.666 | -0.0908 | -0.557 | -0.0383
5 | CCTAGCAGGCCAGGGTCACTCATGCATTTCGCTT | 2.68 | 2.82 | 1.97 | 0.745 | 2.96 | 2.79 | 1.04 | 2.14 | 1.31
6 | TCTAGTTGGTCACGGAGGTCACACTCGACGGGTA | 4.42 | 4.61 | 4.99 | 1.2 | 4.54 | 3.59 | 2.56 | 5.86 | 2.99
7 | ATATGTAGGTCACATCCGGGTCATTCAGGCTATG | 4.84 | 6.67 | 5.7 | 2.15 | 5.28 | 4.65 | 2.94 | 6.03 | 3.78
8 | CGTCCAAGGTCAGAGAGGTCAGTGAGTGCCGAGT | 5.29 | 6.35 | 7.09 | 3.37 | 5.51 | 4.37 | 3.07 | 7.44 | 6.07
9 | ATTAGCAGGCCAAGTTTGGGTCACTCAAACAAAG | 2.04 | 2.39 | 1.91 | 0.00898 | 0.882 | 2.69 | 0.986 | 0.833 | 0.34
10 | TCGAGTAGGTTAGGGGAATTCAGAATGGCGTCGA | 0.239 | -0.23 | -0.153 | 0.0691 | -0.0464 | 0.0502 | -0.191 | -0.154 | -0.0168
11 | ATCTCTAGGTAACAAGTTCAGTGACAGAGAGGAC | 1.97 | 1.58 | 1.52 | 0.868 | 0.971 | 1.49 | 1.14 | 1.97 | 2.97
12 | AATACAGGGTCATCGTAGGCCACAGTACGCACAG | 4.02 | 6 | 5.52 | 3.39 | 6.9 | 4.93 | 1.72 | 5.63 | 3.13
13 | TCATATAGGTAAATGCTAGGTGTAAGTCCGATCT | -0.036 | 0.43 | 0.124 | 1.47 | 0.608 | 0.0134 | 0.0913 | 0.772 | 0.144
14 | GTTACAGGGTCAGCTAGAGGCCAGAGTATGGAAA | 3.54 | 6.82 | 5.21 | 1.4 | 4.47 | 3.11 | 0.599 | 3.39 | 1.01
15 | AGAACGTGGGCACGCTGAGTTGATAGCAGAGTAG | -0.561 | -0.224 | -0.0604 | -0.279 | -0.0635 | -0.485 | -0.747 | -0.467 | -0.131
16 | GGAACTAGGGCATTCGAGTTGATAGCATGGCGAT | 0.555 | 0.292 | 0.971 | 0.774 | 0.131 | 2.13 | -0.433 | 1.23 | 0.769
17 | CCAGACAGGTGAAAGGTATCTCAGTCTGGTACGC | 0.311 | 0.551 | 0.554 | 0.109 | 0.972 | 0.0736 | -0.151 | 0.0976 | -0.194
18 | TCATATAGGTACACAGGTGAAAGTCCGTAAGTTA | 1.25 | 0.77 | 0.513 | 2.06 | 1.27 | 0.937 | 0.627 | 1.32 | 1.07
19 | CTCGAAAGGTCCGTTGAGGTGAGTATACGGATAA | 0.529 | 0.513 | 0.708 | 0.119 | 0.313 | 4.14 | 0.988 | 0.243 | 0.885
20 | CATTACGGGTCACTCCAGGTTATAGCATCGGAGT | 3.31 | 4.59 | 4.57 | 1.53 | 4.65 | 5.06 | 0.963 | 4.52 | 1.83
21 | CAAACTAGGTCAAGAGGTCAAAATCCGCTTCCCG | 5.66 | 7.74 | 7.02 | 2.42 | 7.25 | 4.55 | 2.33 | 5.85 | 3.18
22 | TGTCAAAGTTCAAAGGGAACGTAAGTATCCACAC | 3.12 | 5.56 | 5.38 | 4.04 | 4.94 | 2.06 | -0.715 | 4.92 | 4.05
23 | GCTATTAATTGAAAGGGCAACCGAATGATTCTCG | 1.96 | 0.91 | 1.26 | 0.65 | 0.421 | 0.301 | -0.3 | 0.257 | 0.758
24 | CCAGACTGGTGAGAAGGTAACTCAGCCTCGATTA | -0.313 | -0.398 | -0.424 | -0.127 | -0.237 | -0.0936 | -0.27 | -0.455 | -0.352
25 | TTACCAAGGTGAATGGTCGTTGATGCACGCCTTG | 0.707 | 0.538 | 0.576 | -0.0991 | 0.73 | 1.47 | 0.775 | -0.0229 | 0.132
26 | GTACCAAGGTGAATAGGTCGTTGCTGAGTAGGCG | 1.71 | 2.56 | 1.13 | -0.0766 | 1.53 | 1.8 | 0.155 | 0.644 | -0.166
